A number with no mark means an inactive call. Results filed as inconclusive are left out. A call without a number means that no potency is given here. The source made the active and inactive calls. Unless noted, calls follow the shape of the dose curve; as a rule, active = well fitted curve in the direction sought with a large enough effect in the repeat runs; inconclusive = weak or mixed curves; inactive = no such curve, though single readings can be large; an effect the other way counts as inactive or inconclusive.
Experiments:
[1] = qHTS assay to identify small molecule antagonists of the estrogen related receptor signaling pathway with the pleiotropic PPARgamma coactivator (PGC) from Tox21 10K library (AID 1224841; call rule not given here; also: actives are mostly falling curves and most rising ones were filed inactive; nearly all actives have a fitted effect of over 50% in size)
Procedure, shortened: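 Luminescence read-out (One-Glo luciferase reagent, 30 min at room temperature) from PGC/ERR cells exposed to DMSO-dissolved test compounds for 18 h at 37 C; cells, 2,000 per well, had been preincubated 6 h before compound transfer.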

[2] = qHTS assay to identify small molecule agonists of the estrogen related receptor signaling pathway with the pleiotropic PPARgamma coactivator (PGC) from Tox21 10K library (AID 1224842); also: nearly all actives have a fitted effect of over 15% in size; also: potency is read from the fitted curve at half-maximal effect
Procedure, shortened: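 PGC/ERR reporter cells (NTP line) were seeded 2,000 per well, rested 6 h at 37 C/5% CO2, then pin-dosed with compounds in DMSO for 18 h at 37 C; luciferase read by One-Glo luminescence after 30 min at room temperature.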

[3] = qHTS assay to identify small molecule agonists of the hypoxia (HIF-1) signaling pathway - cell viability counter screen (AID 1224844; calls by dose curve; also: nearly all actives have a fitted effect of over 50% in size)
Procedure, shortened: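 CellTiter-Glo luminescence read-out, 30 min RT, taken in the same wells as the beta-lactamase HRE reporter assay; HRE-bla ME-180 cells, 0.5% dialyzed FBS, 17 hr compound treatment at 37C, 5% CO2.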

[4] = qHTS assay to identify small molecule agonists of the hypoxia (HIF-1) signaling pathway (AID 1224846; active = well fitted activation curve with a large enough effect in the signal ratio in the repeat runs, not every such curve was filed as active; the % refers to the signal ratio)
Procedure, shortened: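 Beta-lactamase FRET read-out (CCF4-AM substrate) from ME-180 cells carrying an HRE-driven bla reporter, after 17 hrs compound exposure at 37C/5% CO2. Cells were seeded at 2,000 per well in 0.5% dialyzed FBS medium and preincubated 5 hrs.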

[5] = qHTS assay to identify small molecule agonists of H2AX - cell viability counter screen (AID 1224847; calls by dose curve; also: top concentration of the series differs between compounds; nearly all actives have a fitted effect of over 30% in size)
Procedure, shortened: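 For this counter screen, overnight-attached CHO-K1 cells received test compounds (15 concentrations, 0.76% DMSO final); 3 hr later at 37C, CellTiter-Glo reagent was added and luminescence recorded after 30 min at room temperature.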

[6] = qHTS assay to identify small molecule antagonists of the estrogen related receptor (ERR) signaling pathway from Tox21 library (AID 1224848); also: nearly all actives have a fitted effect of over 50% in size
Procedure, shortened: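 Tox21 10K compounds in DMSO tested for ERR pathway antagonism in NTP's ERR cell line; 18 h, 37 C exposure; ONE-Glo luminescence.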

[7] = qHTS assay to identify small molecule agonists of the estrogen related receptor (ERR) signaling pathway from Tox21 library (AID 1224849; calls by dose curve; also: nearly all actives have a fitted effect of over 15% in size); settings: ERR reporter cell line, ONE-Glo luciferase, 18 h; at 92.4 µM (top of the series) unless noted
Procedure, shortened: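 Luminescence readout (ONE-Glo, 30 min RT) after 18 h compound exposure at 37 C of NTP-supplied ERR reporter cells; cells were plated 6 h before compound addition by pin tool.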

[8] = qHTS RealTime-Glo MT Cell Viability Assay in HepG2 cells - 24 hour (AID 1224867); also: nearly all actives have a fitted effect of over 50% in size
Procedure, shortened: (§1)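 HepG2 suspension premixed with RealTime-Glo reagents is plated at 600 cells per well and left 5 h at 37 C/5% CO2. Compounds in DMSO then go in, and bioluminescence reflecting viable cell number is recorded over 40 h.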

[9] = A CellTox Green Cytotoxicity Assay to monitor cytotoxicity in HEK293 cells - 0 hour (AID 1224869); also: nearly all actives have a fitted effect of over 50% in size
Procedure, shortened: (§2)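 Read-out: fluorescence of a cell-impermeant cyanine dye staining DNA of dead cells, proportional to cytotoxicity. HEK293, 600 cells/well with reagent, compound (23 nL DMSO) added after 5 h; reads at 0, 8, 16, 24, 32, 40 h.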

[10] = qHTS RealTime-Glo MT Cell Viability Assay in HepG2 cells - 40 hour (AID 1224870); also: nearly all actives have a fitted effect of over 50% in size
Procedure, shortened: (§3)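 HepG2 cells mixed with RealTime-Glo MT reagents (NanoLuc plus cell-permeant prosubstrate) were seeded at 600 cells/well, incubated 5 h at 37 C/5% CO2, then pinned with compounds in DMSO; nonlytic luminescence tracked viability during 40 h treatment.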

[11] = A CellTox Green Cytotoxicity Assay to monitor cytotoxicity in HEK293 cells - 40 hour (AID 1224871); also: nearly all actives have a fitted effect of over 45% in size
Procedure, shortened: as §2

[12] = qHTS RealTime-Glo MT Cell Viability Assay in HepG2 cells - 8 hour (AID 1224873); also: nearly all actives have a fitted effect of over 55% in size
Procedure, shortened: as §3

[13] = A CellTox Green Cytotoxicity Assay to monitor cytotoxicity in HepG2 cells - 16 hour (AID 1224876); also: nearly all actives have a fitted effect of over 45% in size; also: potency is read from the fitted curve at half-maximal effect
Procedure, shortened: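 HepG2, 600 cells/well premixed w/ CellTox Green; 5 h settle, 37 C/5% CO2; pintool cpd add (DMSO); 37 C, 40 h; fluorescence read at 0, 8, 16, 24, 32, 40 h.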

[14] = qHTS RealTime-Glo MT Cell Viability Assay in HepG2 cells - 32 hour (AID 1224877); also: nearly all actives have a fitted effect of over 55% in size
Procedure, shortened: as §1

[15] = target: Thyrotropin receptor (Homo sapiens) (UniProt P16473); test: qHTS assay to identify small molecule agonists of the thyroid stimulating hormone receptor (TSHR) signaling pathway (AID 1224843; calls by dose curve; also: nearly all actives have a fitted effect of over 45% in size)
Thyrotropin receptor (Homo sapiens), sequence (P16473 whole entry, looked up): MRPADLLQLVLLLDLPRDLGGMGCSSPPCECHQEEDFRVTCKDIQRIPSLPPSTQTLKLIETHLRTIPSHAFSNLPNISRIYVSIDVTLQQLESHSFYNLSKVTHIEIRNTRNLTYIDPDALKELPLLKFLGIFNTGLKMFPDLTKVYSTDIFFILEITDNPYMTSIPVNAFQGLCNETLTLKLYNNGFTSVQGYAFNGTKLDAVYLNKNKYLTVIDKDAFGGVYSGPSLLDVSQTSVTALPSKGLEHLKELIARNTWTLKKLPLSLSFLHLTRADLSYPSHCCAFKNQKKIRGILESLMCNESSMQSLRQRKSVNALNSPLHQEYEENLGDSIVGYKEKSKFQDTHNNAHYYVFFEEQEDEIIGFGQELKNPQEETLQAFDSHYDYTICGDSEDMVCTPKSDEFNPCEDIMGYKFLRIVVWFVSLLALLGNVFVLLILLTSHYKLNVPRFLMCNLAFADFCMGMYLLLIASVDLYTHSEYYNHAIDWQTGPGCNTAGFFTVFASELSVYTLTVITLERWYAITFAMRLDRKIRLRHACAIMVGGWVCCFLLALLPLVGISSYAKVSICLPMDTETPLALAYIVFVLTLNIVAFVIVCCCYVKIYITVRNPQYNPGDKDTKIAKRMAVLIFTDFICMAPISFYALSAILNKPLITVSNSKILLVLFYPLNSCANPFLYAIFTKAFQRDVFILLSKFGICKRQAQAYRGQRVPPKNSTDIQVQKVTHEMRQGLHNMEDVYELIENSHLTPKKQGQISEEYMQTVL
Procedure, shortened: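 Using 15 concentrations per compound in triplicate, cAMP production was monitored in TSHR-HEK293 cells after 30 min compound incubation at RT; HTRF reagents followed, with fluorescence intensity recorded after 1 h.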

[16] = qHTS RealTime-Glo MT Cell Viability Assay in HEK293 cells - 32 hour (AID 1224868)
Procedure, shortened: (§4)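 Reads taken at 0, 8, 16, 24, 32 and 40 h from the same wells. HEK293 cells (600/well) carried RealTime-Glo reagents from seeding, with compound added after a 5 h settle at 37 C.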

[17] = qHTS RealTime-Glo MT Cell Viability Assay in HEK293 cells - 16 hour (AID 1224872)
Procedure, shortened: as §4

[18] = qHTS RealTime-Glo MT Cell Viability Assay in HEK293 cells - 40 hour (AID 1224874); settings: RealTime-Glo luminescence, hits give low values; also: nearly all actives have a fitted effect of over 50% in size
Procedure, shortened: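 Luminescence readout at each listed time point; HEK293, 600 cells/well, RealTime-Glo MT reagent added with cells; compounds pinned (23 nL in DMSO) after 5 h at 37 C; continuous culture at 37 C.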

[19] = A CellTox Green Cytotoxicity Assay to monitor cytotoxicity in HEK293 cells - 24 hour (AID 1224875); also: nearly all actives have a fitted effect of over 45% in size
Procedure, shortened: as §2

[20] = qHTS assay to identify small molecule agonists of H2AX (AID 1224845; active = well fitted activation curve with a large enough effect in the signal ratio in the repeat runs, not every such curve was filed as active; the % refers to the signal ratio)
Procedure, shortened: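 Wild-type CHO-K1 cells plated overnight, then exposed 3 hr at 37C to compounds at 15 concentrations (0.76% DMSO). Lysed, then HTRF anti-pH2AX(S139)-cryptate/anti-H2AX-d2 detection after 24 hr at room temperature; emissions 665 and 620 nm.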

Compound | Potency [1] | Potency [2] | outcome [3] | outcome [4] | outcome [5] | outcome [6] | activity change, positive = activation [7] | outcome [8] | outcome [9] | outcome [10] | Potency [11] | outcome [12] | Potency [13] | outcome [14] | Potency [15] | outcome [16] | outcome [17] | max response [18] [%] | Potency [19] | outcome [20]
COc1ccc(Cl)cc1C | inactive | inactive | inactive | inactive | inactive | inactive | 7.2% | inactive | inactive | inactive | inactive | inactive | inactive | inactive |  |  |  |  |  | 
COc1ccc2cc(CCC(C)=O)ccc2c1 | inactive | 13.3 µM (active) | inactive |  | inactive | inactive | 114% [at 42.5 µM] (active) | inactive |  | inactive |  | inactive | inactive | inactive | inactive | inactive | inactive | -11.3 | inactive | 
CC(O)C(CO)C(C)O (configuration not stated) |  |  | inactive | inactive | inactive |  |  | inactive | inactive | inactive | inactive | inactive | inactive | inactive | inactive | inactive | inactive | -0.0675 | inactive | inactive
Cc1ccc(NC(N)=O)cc1 |  |  | inactive | inactive | inactive |  |  | inactive | inactive | inactive | inactive | inactive | inactive | inactive | inactive | inactive | inactive | 11.1 | inactive | inactive
CCCCCCCCCCCCCCCC/C=C/C1CC(=O)OC1=O (configuration not stated) |  |  | inactive | inactive | inactive |  |  | inactive | inactive | inactive | inactive | inactive | inactive | inactive | inactive | inactive | inactive | -0.0124 | inactive | inactive
CC(C)(C)C(=O)NCCCC(=O)O |  |  | inactive | inactive | inactive |  |  | inactive | inactive | inactive | inactive | inactive | inactive | inactive | inactive | inactive |  | 5.71 | inactive | inactive
CCCCCCCOC(C)=O |  |  | inactive | inactive | inactive |  |  | inactive | inactive | inactive | inactive | inactive | inactive | inactive | inactive | inactive | inactive | -2.34 | inactive | inactive
CCC(=O)OCCOc1ccccc1 |  |  | inactive | inactive | inactive |  |  | inactive | inactive | inactive | inactive | inactive | inactive | inactive | inactive | inactive | inactive | 5.48 | inactive | inactive
O=C1CCCc2c(O)cccc21 |  | inactive | inactive | inactive | inactive | inactive | 0.0223% [at 42.5 µM] | inactive |  | inactive | inactive | inactive | inactive | inactive |  | inactive | inactive |  | inactive | inactive
CCCCCCCCCCCCCC(=O)OCC |  |  | inactive | inactive | inactive |  |  | inactive | inactive | inactive | inactive | inactive | inactive | inactive | inactive | inactive | inactive | -1.33 | inactive | inactive
CC(C)(O)CCCC1=CCC(C=O)CC1 (configuration not stated) |  |  | inactive | inactive | inactive |  |  | inactive | inactive | inactive | inactive | inactive | inactive | inactive | inactive | inactive | inactive | -16 | inactive | inactive
CN(C)CCC[C@@]1(c2ccc(F)cc2)OCc2cc(C#N)ccc21 |  | inactive | inactive |  |  | inactive | -3.55% [at 42.5 µM] | inactive | inactive | inactive | inactive | inactive | inactive | inactive | inactive | inactive | inactive | -9.59 | inactive | 
Cc1cc(O)c(Cl)cc1C |  |  | inactive | inactive | inactive |  |  | inactive | inactive | inactive | inactive | inactive | 49 µM (active) | inactive | inactive | inactive | inactive | -1.07 |  | inactive
CC(C)(C)C(=O)CC(=O)C(C)(C)C |  | inactive | inactive | inactive | inactive | inactive | 3.23% | inactive | inactive | inactive | inactive | inactive | inactive | inactive | inactive |  | inactive | -12.1 | inactive | 
CCOc1ccccc1OCCN[C@H](C)Cc1ccc(OC)c(S(N)(=O)=O)c1 |  |  | inactive | inactive | inactive |  |  | inactive | inactive | inactive | inactive | inactive | inactive | inactive | inactive | inactive | inactive | -2.4 | inactive | inactive

Reference: PubChem BioAssay (Tox21)
